PRMT1 inh = PRMT1 (human) inhibition, primary screen; Q99873; recombinant PRMT1, activity-based probe fluorescence polarization; inhibition, % at 2.79 µM; 370,000 tested, 1.3% active;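 active = inhibition above about 21% made by adding two undisclosed values, limit read from the data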
PfM18AAP inh-1 = PfM18AAP enzyme inhibition | 290,000 tested, 1.2% active | recombinant PfM18AAP, H-Glu-NHMec fluorogenic cleavage | inhibition, % at 7.35 µM;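 active = inhibition above the campaign mean inhibition over all tested compounds plus 3 SD, cut at about 28% in these data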;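 also: 0% = plate median of test compound wells and 100% = 2 mM ZnCl2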
MBD2 DNA inh = inhibitors of human MBD2 binding to methylated oligonucleotide; Q9UBB5; TR-FRET; inhibition, % at 4.4 µM; 370,000 tested, 0.31% active; AID 686964; in the data active = inhibition above about 13%
PfG6PD inh = PfG6PD (Plasmodium falciparum) enzyme inhibition; PfGluPho enzyme, NADPH resazurin-diaphorase fluorescence; inhibition, % at 20 µM; 350,000 tested, 0.78% active; AID 504690;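 active = inhibition reaching at least a set limit at 20 µM in the primary screen, cut at about 59% in these data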;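 also: 0% = DMSO wells with substrate and 100% = DMSO wells lacking glucose-6-phosphate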
UHRF1 MBD2 ctr = human UHRF1 methylated DNA binding inhibitors; Q96T88; UHRF1 binding to methylated oligo, TR-FRET; inhibition, % at 4.4 µM; 370,000 tested, 0.75% active; in the data active = inhibition above about 21%;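 also: UHRF1 SRA domain binding a hemimethylated CpG hairpin DNA probe; 0% = median of test compound wells and 100% = reference inhibitor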
Target sequence (Q96T88 whole entry, looked up, the tested form may be a part): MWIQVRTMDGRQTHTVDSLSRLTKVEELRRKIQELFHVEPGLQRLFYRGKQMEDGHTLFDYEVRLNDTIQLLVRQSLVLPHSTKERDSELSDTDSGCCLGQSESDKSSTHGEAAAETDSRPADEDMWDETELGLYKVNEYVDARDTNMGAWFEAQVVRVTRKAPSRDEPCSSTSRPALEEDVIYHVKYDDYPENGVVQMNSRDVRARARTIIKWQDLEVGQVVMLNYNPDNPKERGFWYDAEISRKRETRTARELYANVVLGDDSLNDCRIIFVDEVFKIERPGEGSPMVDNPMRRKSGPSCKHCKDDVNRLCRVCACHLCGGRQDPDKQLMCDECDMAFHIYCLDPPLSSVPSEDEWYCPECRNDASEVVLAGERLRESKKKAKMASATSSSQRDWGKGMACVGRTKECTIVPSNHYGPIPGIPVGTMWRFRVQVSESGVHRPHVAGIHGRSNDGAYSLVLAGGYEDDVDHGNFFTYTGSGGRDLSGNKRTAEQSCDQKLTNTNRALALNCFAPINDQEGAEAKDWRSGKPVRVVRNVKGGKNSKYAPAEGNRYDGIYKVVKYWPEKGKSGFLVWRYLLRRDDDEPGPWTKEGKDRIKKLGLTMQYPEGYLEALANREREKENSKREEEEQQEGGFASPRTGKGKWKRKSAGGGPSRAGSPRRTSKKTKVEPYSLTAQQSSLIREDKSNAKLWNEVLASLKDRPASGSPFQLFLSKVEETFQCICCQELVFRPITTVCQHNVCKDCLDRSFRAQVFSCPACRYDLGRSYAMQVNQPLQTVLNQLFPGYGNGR
PfM18AAP inh-2 = confirmation of Plasmodium falciparum M18 aspartyl aminopeptidase inhibitors. shares compounds with PfM18AAP inh-1. recombinant PfM18AAP, H-Glu-NHMec fluorogenic cleavage. inhibition, % at 7.35 µM. 2,400 tested, 28% active;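 active = mean inhibition over replicate wells above the hit cutoff set for the earlier primary screen, cut at about 29% in these data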;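 also: 0% = median of test compound wells and 100% = 2 mM ZnCl2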
CTSL1 counter = counter-screen for PFM18AAP inhibitors: confirmation of human cathepsin L inhibitors | shares compounds with PfM18AAP inh-1 | purified cathepsin L1, Z-Leu-Arg-MCA fluorescence | inhibition, % at 5.96 µM | 2,400 tested, under 10 active;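 active = average inhibition across replicates above the hit cutoff set in the earlier primary screen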;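 also: 0% = median of test compound wells and 100% = Z-Phe-Ala-diazomethylketone 1 µM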
The depositor's hits bear a star; / = not tested or not shown. Most compounds without a hit are left out; they make up all but 3.3% or so of the library.

SMILES	PRMT1 inh	PfM18AAP inh-1	MBD2 DNA inh	PfG6PD inh	UHRF1 MBD2 ctr	PfM18AAP inh-2	CTSL1 counter
CCOC(=O)c1sc(NC(=O)CSc2n[nH]c(-c3ccc(Cl)cc3Cl)n2)c(C#N)c1C	-1	-1	-1	-60	0	/	/
Cc1ccccc1/C=N/N=C1/NC(=O)CCS1	6	65*	5	16	7	-36	-1
COC(=O)c1ccc2nc(-c3ccc(OC)c(OC)c3)c(Cc3ccc(C)cc3)n2c1	1	/	9	/	17	/	/
CCOc1cc(C2Nc3ccccc3NC3=C2C(=O)CC(C)(C)C3)ccc1O (stereo not drawn)	3	37*	-3	32	-6	-28	-8
Cc1cc(C)c2nc(NNC(=O)c3ccc(S(=O)(=O)N4CCCC(C)C4)cc3)sc2c1 (stereo not drawn)	3	39*	1	-9	-2	-35	5
CN(C)c1cccc(/C=C2\CC3(OC(=O)c4ccc(Cl)cc4)CCCN2C3)c1 (stereo not drawn)	7	/	3	/	3	/	/
Cc1cc(C)nc(SCCC(=O)N(C)C)n1	13	39*	0	42	-1	-4	-1
COc1ccc(/C=N\NC(=O)c2cc(O)c(O)c(O)c2)cc1COc1ccc(C(=O)OCC(C)C)cc1	7	32*	1	24	7	-7	-1
O=C1NN(c2ccccc2)C(=O)/C1=C\c1coc2ccc(O)cc2c1=O	20	37*	5	5	5	-4	-6
O=C(Nc1nc(-c2ccccn2)cs1)Nc1ccc(F)cc1F	5	48*	5	57	-3	0	2
COc1ccc(C(=O)Nn2cnnc2)cc1OC	7	43*	8	-11	-1	26	-1
NC(=O)C1CCN(C(=O)COc2ccc(Nc3ccccc3)cc2)CC1	11	34*	4	44	1	-28	0
Cc1ccc2nc(CN(C)C(=O)[C@@H](Cc3ccccc3)NC(=O)[C@H]3O[C@@H](n4cnc(C(N)=O)n4)[C@H](O)[C@@H]3O)[nH]c2c1	-4	/	3	/	-1	/	/
O=[N+]([O-])c1cc([N+](=O)[O-])c2cccnc2c1Oc1ccccc1O	16	84*	-13	-4	-9	60*	4
O=C(Nn1cnnc1)c1ccc(F)c(S(=O)(=O)N2CCCCC2)c1	1	47*	-2	-10	0	53*	2
COc1cc2nc(N3CCN(c4cc(C)ccc4C)CC3)nc(N)c2cc1OC	-2	-12	1	11	2	/	/
COc1ccc(C(=O)Nn2cnc3ccccc3c2=O)c(OC)c1	-2	-2	-9	1	1	/	/
NC(=O)c1c(NC(=O)C2CC=CCC2C(=O)O)sc2c1CCCCC2 (stereo not drawn)	23*	40*	7	42	3	-19	-2
O=C(NCC(c1ccccc1)c1ccccc1)[C@H](Cc1c[nH]c2ccccc12)NC1(C(=O)NC2CCCCC2)CCC1	-2	/	2	/	5	/	/
C[C@H]1CN([C@@H](C)CO)C(=O)CCCn2cc(nn2)CO[C@@H]1CN(C)S(=O)(=O)c1ccccc1F	0	/	-6	/	0	/	/
COc1cc2c(cc1OC)C(C)N(C(=O)c1ccc(C)o1)CC2 (stereo not drawn)	2	1	-1	-8	0	/	/
COC(=O)C(N)Cc1ccc(O)c(O)c1 (stereo not drawn)	20	84*	2	23	-5	53*	-1
COCCN=c1scc(-c2ccco2)n1/N=C/c1ccc(O)c(O)c1O	40*	36*	2	55	6	5	-2
O=C(Cc1c[nH]c2ccccc12)Nc1ccc(Nc2cccnc2)c(-c2cccc(Cl)c2)c1	-4	/	1	/	-3	/	/
CCOC(=O)c1cc(-c2ccccc2)sc1NC(=O)C(C)C	1	-8	1	15	4	/	/
SMILES	PRMT1 inh	PfM18AAP inh-1	MBD2 DNA inh	PfG6PD inh	UHRF1 MBD2 ctr	PfM18AAP inh-2	CTSL1 counter
CC(NC(=O)COc1ccc(/C=N/NC(=O)CO)cc1)c1ccccc1 (stereo not drawn)	-3	-4	-3	-5	-5	/	/
N#CCC(=O)N/N=C/c1ccc(OC2CSC2)cc1	0	40*	-9	-5	-4	-12	0
Cc1ccc(C(=O)Nn2cnnc2)c(Cl)c1	-2	49*	-5	-2	1	42*	-6
COc1cccc(-c2c(C(=O)O)cc(O)c3ccc(OC)cc23)c1	-4	/	-3	6	3	/	/
O=C(Cc1c(F)cccc1Cl)Nc1ccc(S(=O)(=O)Nc2nccs2)cc1	1	-1	2	-37	2	/	/
CCOc1cc(/C=N/Nc2nnc(C)n2N)ccc1OC(C)=O	5	34*	1	53	8	-59	0
CN(C)/C=C1\NC(=S)N(c2ccccc2)C1=O	2	73*	-3	47	1	51*	4
COc1ccc(-c2csc(NC(=O)c3cc(C)oc3C)n2)cc1OC	-1	-1	-5	24	-2	/	/
Cc1cccc(NC(=O)c2sc3nc(-c4ccc(F)cc4)cn3c2C)n1	12	7	-3	23	-1	/	/
CCCC(=O)Nc1ccc(C(=O)N/N=C2\CC(=O)CC(C)(C)C2)cc1	2	39*	0	-8	-3	-3	3
Cc1cccc(NC(=S)NCc2ccccn2)c1	2	4	-2	-3	-1	/	/
O=C(OCC(=O)c1ccc(Cl)s1)c1cncc(Br)c1	1	/	-5	-6	2	/	/
NC(=O)CC(NC(=O)Cc1ccc(Br)cc1)c1ccc(N2CCN(c3ccc(F)cc3)CC2)c([N+](=O)[O-])c1 (stereo not drawn)	-1	/	-1	11	-4	/	/
C=CCNC(=S)NNC(=O)c1cc(O)ccc1O	3	39*	0	-15	-3	29*	-8
Cc1ccc(-n2c(N)c(-c3nc4ccccc4n3C)sc2=S)cc1	4	-40	4	56	-2	/	/
Cc1cccc2sc(NNC(=O)c3ccc(S(=O)(=O)N4CC(C)CC(C)C4)cc3)nc12 (stereo not drawn)	2	32*	-5	4	-2	-29	0
C[n+]1ccc(CC2C(=[N+]([O-])[O-])C=Nc3ncnn32)cc1 (stereo not drawn)	1	32*	-3	10	3	-10	6
CC(=O)N1CCCC(C)(C(=O)Nc2ccc3nc(C)ccc3c2)C1 (stereo not drawn)	-3	/	-9	/	-1	/	/
C/C(=N\Nc1ccc2nncn2n1)c1ccc(Br)s1	1	50*	2	1	2	-29	3
CCC[C@H]1[C@@H](NC(=O)c2ccc(C)cc2)CC[C@@]23CCCN2C(=O)CCC[C@@H]13	3	/	0	/	1	/	/
c1ccc2c(c1)-c1nc3ccccc3cc1C2N1CCOCC1 (stereo not drawn)	-4	/	2	21	-4	/	/
CN1CCc2c(sc3nc(SCC(=O)NCc4ccco4)n(-c4ccccc4)c(=O)c23)C1	13	39*	2	8	5	-3	-1
COC(=O)c1cc(NC(=O)c2ccc(OC)cc2)c(=O)oc1C	1	1	4	-10	3	/	/
COC(=O)C1=C(C)N(Cc2ccccc2C(F)(F)F)C(=NCc2cc(OC)c(OC)c(OC)c2)NC1c1ccccc1C(F)(F)F (stereo not drawn)	0	/	-3	/	0	/	/
